Assay outcomes deposited in PubChem BioAssay by several laboratories.
ABCB6 inh 2: ABCB6 transporter inhibitors, primary screen, K562-ABCB6 cells, flow cytometry, MLPCN library. ATP-binding cassette sub-family B member 6 (Homo sapiens), Q9NP58. fluorescence ratio to DMSO, % at 10 µM. K562-ABCB6 porphyrin accumulation, 1 h; active compounds read low. 360,000 tested, 0.19% active;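 active = fluorescence ratio to DMSO below 75%, the collection mean minus 3 SD; inconclusive = too few cells collected in the well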;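 also: signal is porphyrin accumulated inside mitochondria; lower ratio means ABCB6 inhibition with less porphyrin fluorescence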
Myeloid diff 2: induction of myeloid progenitor differentiation, primary screen, cell-based, flow cytometry, MLPCN library | ER-HoxA9 myeloid progenitors, lysozyme-GFP differentiation | calls only at 10 µM | 360,000 tested, 1% active | AID 624256, 2012;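 active = normalized GFP-positive differentiation at or above the plate's own cutoff, the solvent-only control mean plus 3 SD; inconclusive = no clear call, values can overlap the other calls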;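 also: cells exposed to compound for four days before flow analysis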
TLR9-MyD88 inh: inhibitors of TLR9-MyD88 association in cells, primary screen, cell-based, CHO, BLA complementation, fluorescence; Toll-like receptor 9 (Homo sapiens) + Myeloid differentiation primary response protein …; CCF4 FRET ratio; inhibition, % at 4.98 µM; 340,000 tested, 0.21% active;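 active = inhibition above the mean over all tested compounds plus 3 SD, cut at about 21% in these data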
NOD2 RIPK2 PPI: NOD2-RIPK2 binding disruptors in cells, primary screen, fluorescence, CHO cells, BLA complementation | Receptor-interacting serine/threonine-protein kinase 2 (Homo sapiens), O43353 | 360,000 tested, 0.38% active | inhibition, % at 4.98 µM | CCF4 ratio; in the data active = inhibition above about 21%
Target sequence (O43353 whole entry, looked up): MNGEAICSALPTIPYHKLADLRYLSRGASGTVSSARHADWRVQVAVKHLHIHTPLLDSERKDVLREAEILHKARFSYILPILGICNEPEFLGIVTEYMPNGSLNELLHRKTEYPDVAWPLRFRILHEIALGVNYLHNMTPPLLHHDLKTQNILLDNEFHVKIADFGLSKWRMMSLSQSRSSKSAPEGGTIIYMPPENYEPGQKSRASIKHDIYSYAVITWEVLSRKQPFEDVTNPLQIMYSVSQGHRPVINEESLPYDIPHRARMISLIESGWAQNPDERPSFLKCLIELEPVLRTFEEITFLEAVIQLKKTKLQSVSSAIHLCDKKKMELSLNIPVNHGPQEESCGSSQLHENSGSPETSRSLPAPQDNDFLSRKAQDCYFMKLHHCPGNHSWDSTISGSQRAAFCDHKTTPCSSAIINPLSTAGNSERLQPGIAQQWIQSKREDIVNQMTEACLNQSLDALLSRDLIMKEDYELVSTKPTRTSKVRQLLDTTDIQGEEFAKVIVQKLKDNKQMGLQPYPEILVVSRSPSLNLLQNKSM
TLR4 MyD88 comp: inhibitors of TLR4-MyD88 association in cells, primary screen, cell-based, HeLa CL3-4, BLA complementation, FRET ratio | HeLa CL3-4 TLR4/MyD88 BLA complementation | inhibition, % at 8.4 µM | 200,000 tested, 0.18% active | AID 861, 2007; in the data active = inhibition above about 25%
Of the large screens only hits and unclear results are named; the others gave an inactive call. Sampled rows, rich in hits. Any-hit rate of the full collection: about 1.7%.

CSc1nsc(/C=C/Nc2cccc(Cl)c2)c1C#N	Myeloid diff 2 active
COc1ccc(Cl)cc1C(=O)NNC(=O)c1ccncc1	none (no result: TLR4 MyD88 comp)
N#C/C(=C(/O)CCl)c1nc2c(s1)CCc1ccccc1-2	Myeloid diff 2 active (no result: TLR4 MyD88 comp)
CN1/C(=C/C(=O)C2CCC2)Sc2ccccc21	none
O=C1C(Cl)=C(Nc2ccc(O)cc2)C(=O)c2ccccc21	ABCB6 inh 2 66, Myeloid diff 2 inconclusive (no result: TLR4 MyD88 comp)
CC(=O)Nc1cccc(NC(=O)CSc2nc(=O)n3cccc(C)c3n2)c1	none (no result: TLR4 MyD88 comp)
N#Cc1cccc(NC(=O)Cn2cnc(S(=O)(=O)N3CCCC3)c2)c1	none (no result: TLR4 MyD88 comp)
Cc1csc(NC(=O)C(C)Oc2ccc(Cl)cc2C)n1 (centres undefined)	none (no result: TLR4 MyD88 comp)
O=C(NCC1CCCO1)c1cccs1 (centres undefined)	Myeloid diff 2 active
Cc1c(C(=O)NCc2ccc3c(c2)OCCO3)sc(=O)n1Cc1ccccc1F	none (no result: TLR9-MyD88 inh, TLR4 MyD88 comp)
O=c1oc(/C=C/c2ccc([N+](=O)[O-])s2)nc2ccccc12	Myeloid diff 2 active (no result: TLR4 MyD88 comp)
COc1ccccc1CNC(=O)COc1ccccc1OC	none
CCN(CC)C(=O)[C@H]1CC(CC(=O)NC/C=C(\C)CCC=C(C)C)C(=O)N2CCc3c([nH]c4ccccc34)[C@]12C (some centres undefined)	none (no result: TLR4 MyD88 comp)
O=C(N/N=C/c1ccncc1)c1cccc(S(=O)(=O)Nc2ccc(Cl)cc2)c1	Myeloid diff 2 active (no result: TLR4 MyD88 comp)
COc1ccc(CNC(=O)CNC(=O)c2cccs2)c(OC)c1	none (no result: TLR4 MyD88 comp)
O=C(Nc1ccc(N2CCCCC2)c(Cl)c1)c1cccnc1	Myeloid diff 2 active
COC(=O)c1c(NC(=O)c2ccccc2)sc2c1CC(C)(C)NC2(C)C	none
COC(=O)c1ccc(NC(=S)NC(=O)C2CCC2)cc1	none (no result: TLR4 MyD88 comp)
O=C(N/N=C/c1cccnc1)c1cccc(S(=O)(=O)Nc2cccc(Cl)c2)c1	none
CCOC(=O)N1CCC(NC(=O)CS(=O)(=O)Cc2nc(-c3ccccc3C)oc2C)CC1	Myeloid diff 2 active
CCN(CC)c1ccc(/C=N/N=C(c2ccccc2)c2ccccc2)c(O)c1	Myeloid diff 2 active
CCOC(=O)c1c(NC(=O)CSc2nc3ccccc3s2)sc(C)c1C	Myeloid diff 2 active
Cc1ccc(S(=O)(=O)N(C)C)cc1NC(=S)N1CCN(Cc2ccc3c(c2)OCO3)CC1	Myeloid diff 2 active
COc1ccc2oc(C(=O)OCC(=O)NC3CCCCC3)c(C)c2c1	none (no result: TLR4 MyD88 comp)
Cc1cc(N2CCCC2)ccc1NC(=O)COc1ccccc1	Myeloid diff 2 active (no result: TLR4 MyD88 comp)
CN(C)CCNC(=O)c1ccc2c(=O)n(Cc3ccc(Cl)cc3)c(=S)[nH]c2c1	Myeloid diff 2 active (no result: TLR4 MyD88 comp)
CC1(C(=O)NS(=O)(=O)c2ccc(Cl)cc2)CCN1C(=O)Cc1ccccc1 (centres undefined)	none (no result: TLR9-MyD88 inh, TLR4 MyD88 comp)
COc1cc2sc3cc(NCCCN4CCOCC4)ccc3c(=O)c2cc1OC	none (no result: TLR4 MyD88 comp)
CCOc1ccccc1NC(=O)c1cc(C(=O)Nc2ccccc2OCC)cc(N2C(=O)CCC2=O)c1	none
O=C(OCC(O)COC(=O)c1cccnc1)c1cccnc1	Myeloid diff 2 active (no result: TLR4 MyD88 comp)
O=C1C=C(Nc2ccc(O)cc2)C(=O)c2ccccc21	Myeloid diff 2 active (no result: TLR4 MyD88 comp)
CN(c1ccc(C(=O)N2CCN(Cc3ccccc3)CC2)cc1)S(=O)(=O)c1ccccc1	Myeloid diff 2 active (no result: TLR4 MyD88 comp)
C=C(CN(C)C)C(=O)c1cc(C)ccc1C	NOD2 RIPK2 PPI 45 (no result: Myeloid diff 2, TLR4 MyD88 comp)
COc1ccccc1-n1c(SCC(=O)OC(C)C)nc2cccnc21	none (no result: TLR4 MyD88 comp)
Cc1nn(CC(=O)N2CCN(c3ccccc3)CC2)c(C)c1[N+](=O)[O-]	Myeloid diff 2 active (no result: TLR4 MyD88 comp)
CCCC(=O)N1CCN(Cc2ccc3c(c2)OCO3)CC1	none
COc1ccc(CNC[C@@H](CCCCN(C)Cc2ccc(OC)cc2)N2C[C@H](c3ccccc3)N(CCc3ccc(Cl)c(Cl)c3)C(=O)C2=O)cc1	NOD2 RIPK2 PPI 28.8
COC1=C(Nc2ccc(O)cc2)C(=O)c2ccccc2C1=O	Myeloid diff 2 active
CCOc1ccccc1-n1c(SCC(N)=O)nnc1-c1cccnc1	none
